Screening results (PubChem)
Shown are actives, neighbours in structure and some others; about 28% of the full set was active somewhere.
D1 mod = allosteric modulators of human D1 dopamine receptor. HEK293 D1, CRE-luciferase, dopamine EC30 potentiation; actives deviate in either direction. B-score at 10 µM. actives 5.9% (n = 58,000). AID 641;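 active = luminescence count or its row- and column-corrected plate score outside the 99.7% band of the plate's sample wells, on either side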
CYP2C19 inh = inhibitors of human CYP2C19; P33261; CYP2C19 Supersomes, luciferin-H EGE luminescence, 30 min; inhibition, % at 5 µM; actives 21% (n = 96,000); AID 778;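 active = CYP2C19 inhibition above a set limit at 5 µM in the primary screen, cut at about 50% in these data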;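 also: plate controls were negative control wells for no effect and 2.5 mM tranylcypromine positive control for full effect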
CYP2C9 inh = human CYP2C9 inhibition; inhibition, % at 5 µM; AID 777; CYP2C9 Supersomes, luciferin-H conversion, luminescence; actives 20% (n = 96,000);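 active = blocking of liver enzyme CYP2C9 beyond about 50% at 5 µM, limit read from the data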
Target sequence (P11712 whole entry, looked up): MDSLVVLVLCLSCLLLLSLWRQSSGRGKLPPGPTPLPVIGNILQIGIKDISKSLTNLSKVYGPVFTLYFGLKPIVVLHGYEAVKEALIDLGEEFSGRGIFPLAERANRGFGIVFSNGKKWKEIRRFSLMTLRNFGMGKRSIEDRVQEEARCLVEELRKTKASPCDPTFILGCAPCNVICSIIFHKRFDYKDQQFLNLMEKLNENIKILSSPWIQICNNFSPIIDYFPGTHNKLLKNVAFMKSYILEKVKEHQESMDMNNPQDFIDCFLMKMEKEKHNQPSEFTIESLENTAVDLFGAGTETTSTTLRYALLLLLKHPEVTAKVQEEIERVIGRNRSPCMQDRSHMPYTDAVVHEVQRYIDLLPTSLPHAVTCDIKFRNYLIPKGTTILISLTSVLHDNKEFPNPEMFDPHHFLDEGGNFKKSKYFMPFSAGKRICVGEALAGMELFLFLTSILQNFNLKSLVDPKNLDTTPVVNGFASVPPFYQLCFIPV
CYP2C9 activ = activators of human CYP2C9 | recombinant CYP2C9, luciferin-H conversion, luminescence; stronger effect = higher value; factor 1 = untreated enzyme, 0 = blocked | P11712 | activation factor at 5 µM | actives 1.4% (n = 96,000);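 active = activation factor of 2 or more for CYP2C9 at a 5 µM dose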;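 also: 0 = sulfaphenazole-blocked wells and 1 = vehicle-only wells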
CYP2C19 act = cytochrome P450 2C19 (human) activation. activation factor at 5 µM. recombinant CYP2C19, luciferin-H EGE luminescence; stronger effect = higher value; 0 = fully inhibited enzyme, 1 = untreated enzyme. P33261. 96,000 tested, under 10 active. AID 1025;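 active = activation factor of at least 2 at 5 µM in the primary screen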;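 also: 0 = wells with 2.5 mM tranylcypromine and 1 = vehicle-only wells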
DAT uptake mod = human DAT dopamine uptake with cocaine, either direction; Q01959; AID 449768; B-score at 10 µM; actives 1.3% (n = 110,000); LLC-PK1 hDAT cells, [14C]-dopamine uptake with cocaine IC80; actives deviate in either direction;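 active = Z score or B-score, a plate-position-corrected score, falls beyond the plate's 99.7% confidence bounds, in either direction; inactive = both scores lie inside the 99.7% bounds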;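 also: scored against the spread of the other compound wells on the same plate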
* hit, by the source's call; . = not tested or not shown.

SMILES | D1 mod | CYP2C19 inh | CYP2C9 inh | CYP2C9 activ | CYP2C19 act | DAT uptake mod
O=C(COC(=O)c1ccccn1)Nc1nccs1 | -0.0048 | 6 | 21 | 0.8 | 0.9 | -0.25
CC(=O)c1nn(-c2cccc(Br)c2)cc1C(=O)c1ccc(Br)cc1 | . | -17 | -140 | 2.4* | 1.2 | -0.54
Cc1ccc(NC(=O)C2COc3ccccc3O2)nc1 (stereo not given) | . | 90* | 30 | 0.7 | 0.1 | -0.69
COc1ccc(OC)c(C(=O)CSc2nc3c(c(=O)n(C)c(=O)n3C)n2C(C)C)c1 | 6.1* | 45 | 54* | 0.5 | 0.6 | -0.48
Cc1cc2oc(=O)cc(CSc3nc(N)cc(N)n3)c2cc1C(C)C | . | 0 | 77* | 0.2 | 1 | -0.32
COc1ccccc1CN1CCN(S(=O)(=O)c2ccccc2)CC1 | . | 62* | 63* | 0.4 | 0.4 | -0.35
O=C(Nc1ccc(O)cc1)C1CC=CCC1 (stereo not given) | 0.63 | -1 | 6 | 0.9 | 1 | 0.76
CN1C(=O)N(S(=O)(=O)c2ccc(F)c(F)c2F)C(=O)C1(C)C | . | 0 | -7 | 1.1 | 1 | -0.67
O=C(CN1C(=O)NC2(CCCCCCC2)C1=O)NC(=O)NCc1ccco1 | -0.019 | 9 | 9 | 0.9 | 0.9 | 1.3
CCC(=O)NS(=O)(=O)c1cccnc1Nc1ccccc1Cl | . | 8 | 69* | 0.3 | 0.9 | .
Cc1cc(C)nc(Nc2n[nH]c(-c3ccccc3Br)n2)n1 | 0.0069 | 18 | 74* | 0.3 | 0.8 | -0.2
CCOc1cc(C2c3c(oc4cc(C)c(Cl)cc4c3=O)C(=O)N2Cc2ccco2)ccc1O (stereo not given) | 0.064 | -5 | 14 | 0.9 | 1.1 | 1.2
CC(C)CNC(=O)c1cc2nc(C3CC3)cc(C(F)(F)F)n2n1 | . | . | . | . | . | 0.5
Cc1onc(-c2c(F)cccc2Cl)c1C(=O)N1C=CC(C(F)(F)Cl)=NCC1 | . | 58* | 29 | 0.7 | 0.4 | -0.029
Cc1nn(C(=O)c2c([N+](=O)[O-])cnn2C)c(C)c1Cl | . | . | . | . | . | -1.2
S=C(NCc1ccco1)N1CCN(C(c2ccccc2)c2ccccc2)CC1 | . | 35 | 72* | 0.3 | 0.7 | -0.0029
CC(NC(=O)NCc1cccnc1)(C(F)(F)F)C(F)(F)F | -0.35 | 77* | 33 | 0.7 | 0.2 | -0.83
CCOC(=O)CSC1=C(C#N)C(=O)NC(c2ccc(OC)cc2)S1 (stereo not given) | . | -10 | 94* | 0.1 | 1.1 | -0.0039
CCOC(=O)c1c(CN2CCOCC2)n(-c2ccccc2)c2cc(Br)c(O)cc12 | . | 57* | 64* | 0.4 | 0.4 | 2.5
C=C1c2ccccc2S(=O)(=O)N(Cc2ccccc2)C1COCc1ccccc1 (stereo not given) | . | . | . | . | . | 0.91
CSCC[C@H](NC(=O)c1ccc(Cl)c(S(=O)(=O)N2CCCC2)c1)c1nc2ccccc2[nH]1 | . | 59* | 68* | 0.3 | 0.4 | -0.83
CC(=O)NS(=O)(=O)c1ccc(NC(=O)c2cc(-c3ccc(C)c(C)c3)nc3ccccc23)cc1 | . | 12 | 16 | 0.8 | 0.9 | 0.081
CN(C)/C=N/c1ncc(C(=O)c2ccc3ccccc3c2)s1 | . | 53* | -128 | 2.3* | 0.5 | 1.7
O=C(NCc1ccco1)c1cnc2n(c1=O)CCS2 | -0.93 | 7 | 7 | 0.9 | 0.9 | 0.041
O=C(Nc1ccc2c(c1)CCC2)C1CCCN(c2ncccn2)C1 (stereo not given) | 0.11 | 24 | 10 | 0.9 | 0.8 | 0.5
SMILES | D1 mod | CYP2C19 inh | CYP2C9 inh | CYP2C9 activ | CYP2C19 act | DAT uptake mod
COc1ccc(/C=N/NC(=O)CC(=O)NCc2cccnc2)cc1 | . | -8 | 19 | 0.8 | 1.1 | 0.036
Nc1ccc(C(=O)c2ccccc2C(=O)O)cc1Cl | 0.83 | 7 | 1 | 1 | 0.9 | 0.28
CCCCNS(=O)(=O)c1ccc2nc(SCC(=O)N3CC(C)OC(C)C3)[nH]c2c1 (stereo not given) | . | 42 | 55* | 0.4 | 0.6 | -0.024
O=C(/C=C/c1ccc(O)cc1)c1ccc(NC2=C(N3CCCCC3)C(=O)c3ccccc3C2=O)cc1 | . | 69* | 49 | 0.5 | 0.3 | 2.4
COC(=O)C1(CCSC)NC(c2ccco2)C2C(=O)N(C)C(=O)C21 (stereo not given) | -0.22 | 60* | -6 | 1.1 | 0.4 | 0.2
C#CCOCCOCCOCCNc1nc(N2CCN(C(=O)C([C@@H](C)CC)n3cc(C(N)CO)nn3)CC2)nc(N2CCN(C(=O)[C@H](CCC(=O)O)n3cc(C(N)[C@H](C)CC)nn3)CC2)n1 (stereo not given in full) | . | . | . | . | . | -1.4
COc1ccc(C(NC(C)=O)c2ccc3cccnc3c2O)c(OC)c1 (stereo not given) | 1.9 | 58* | 41 | 0.6 | 0.4 | 1*
O=C(COc1ccccc1)Nc1cccc(-c2nc3cc4ccccc4cc3[nH]2)c1 | . | 44 | 80* | 0.2 | 0.6 | 0.46
O=S(=O)(NCc1ccc(Cl)cc1)c1ccc(Cl)nc1 | . | 90* | 17 | 0.8 | 0.1 | -0.049
CCOC(=O)c1c(N)sc(C(O)(C(F)(F)F)C(F)(F)F)c1-c1ccc(F)cc1 | . | 32 | 75* | 0.3 | 0.7 | -0.6
CCOC(=O)CSc1nc(C)cc(C)c1C#N | . | 2 | -7 | 1.1 | 1 | -1.9
COc1ccc(N(CC(=O)NCCSC2CCCCC2)S(C)(=O)=O)c(OC)c1 | . | 22 | -91 | 1.9 | 0.8 | 0.55
O=C(CCCC(=O)OCC1CCCO1)OCC1CCCO1 (stereo not given) | 0.068 | -1 | 38 | 0.6 | 1 | -0.062
CC(=O)c1c(C)[nH]c(C(=O)N2CCCCCC2)c1C | 0.031 | 23 | 15 | 0.9 | 0.8 | -0.36
COC(=O)c1cccc(NC(=O)CSc2nnc(COc3ccc(C#N)cc3)n2-c2ccccc2)c1 | -0.043 | 39 | 69* | 0.3 | 0.6 | 0.14
C=CCn1c(=O)c2c3c(sc2n2c(Nc4ccccc4)nnc12)CCCC3 | . | 44 | 35 | 0.6 | 0.6 | 0.48
Cc1ccc(C(=O)C2COC(=O)C2)cc1 (stereo not given) | 1 | 0 | -7 | 1.1 | 1 | -0.13
Cc1cc(C(=O)NCCCN2CCCC2=O)no1 | -0.81 | -12 | -15 | 1.2 | 1.1 | -1.9
C=CCn1c(=O)c2c3c(sc2n2c(Nc4ccc(OC)cc4)nnc12)CCCC3 | 2.6 | 21 | 79* | 0.2 | 0.8 | -0.39
O=C(CSc1nnc(-c2ccc(Cl)cc2)n1Cc1ccco1)c1cccs1 | -0.24 | 7 | 55* | 0.5 | 0.9 | -0.13
Cc1ccc(-c2nnc(-c3cccc(NC(=O)c4cccs4)c3)o2)cc1 | . | 55* | 78* | 0.2 | 0.4 | -0.1
COc1cc2ncnc(NCc3ccc(C)cc3)c2cc1OC | . | 63* | -2 | 1 | 0.4 | 0.81
Cc1ccsc1C(=O)OCC(=O)NCc1ccc2c(c1)OCO2 | -0.4 | 60* | 72* | 0.3 | 0.4 | -0.73
CN(C)[C@@H](CO)c1nnc([C@H](Cc2ccc(O)cc2)NC(=O)C2CCNCC2)o1 | . | . | . | . | . | 0.23
CCCCn1c(SCC(=O)NCc2ccccc2)nc2ccc(N3CCOCC3)cc2c1=O | -0.13 | 34 | 74* | 0.3 | 0.7 | -0.15
CC(C)N1C(=S)SC(C)(C)C1NO (stereo not given) | 0.011 | 14 | -7 | 1.1 | 0.9 | 0.42
Oc1ccccc1-c1n[nH]c(=S)n1Cc1ccco1 | . | 18 | -10 | 1.1 | 0.8 | 0.11
